Assay results published in PubChem BioAssay (NCI).
Compounds without any hit were thinned out: in the full panel of roughly 83,000, 20% have a hit.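 In brief: 96-well plates, 48 h treatment, single concentration, percent growth endpoint.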 A number with no mark means an inactive call. The source made the active and inactive calls. How the source made its calls: active means growth percent below 10; inactive means the rest.

What was measured:
Experiment in all cases: NCI-60 one-dose screen, 48 h (100 = growth as untreated, 0 = no growth, -100 = all killed)
Conditions in all cases: 10 µM unless noted
[1] = tested on: HCT-15 colon
[2] = tested on: HT29 colon
[3] = tested on: SNB-75 CNS
[4] = tested on: SNB-19 CNS
[5] = tested on: U251 CNS
[6] = tested on: PC-3 prostate
[7] = tested on: SK-MEL-5 melanoma
[8] = tested on: UACC-62 melanoma
[9] = tested on: LOX IMVI melanoma
[10] = tested on: SK-MEL-28 melanoma

Structure (SMILES) | growth [1] | growth [2] | growth [3] | growth [4] | growth [5] | growth [6] | growth [7] | growth [8] | growth [9] | growth [10]
CC(=O)OC[C@]12CC[C@@H](C(=O)/C=C/c3cccnc3)[C@@H]1[C@H]1CC[C@@H]3[C@@]4(C)CC[C@H](OC(C)=O)C(C)(C)[C@@H]4CC[C@@]3(C)[C@]1(C)CC2 | -53% (active) | 6.53% (active) | 54.3% | 46.6% | 23.4% | 19.9% | -96.2% (active) | -4.76% (active) | -84% (active) | -56.4% (active)
COc1cc(C(=O)c2cc(C(C)=O)c3cccc(C)n23)cc(OC)c1OC | 17.9% | 8.74% (active) | 5.39% (active) | 39.8% | 30.9% | 55.7% | 33.3% | 23.3% | 39.2% | 61.8%
CC(=C(c1ccc(OCCN(C)C)cc1)c1ccc(OCCN(C)C)cc1)c1ccc(Cl)cc1 | -79.7% (active) | -67.3% (active) | -20.2% (active) | -40.9% (active) | -60.6% (active) | -52.9% (active) | -95.9% (active) | -67.6% (active) | -92.8% (active) | -82.6% (active)
CNCCN(C)c1ccc(Nc2cc(NC3CC3)n3ncc(C#N)c3n2)cc1NC(C)=O | 9.77% (active) | 16.4% | -24.3% (active) | 10.1% | 5.12% (active) | 10.7% | -1.54% (active) | -24.9% (active) | -25.7% (active) | 13%
O=C(CCCCCCNC(=O)C(O)(O)C(F)(F)F)Nc1ccc(-c2ccccc2)cc1 | 9.19% (active) | 4.75% (active) | 40.4% | 15.2% | -3.64% (active) | 28.7% | -41.5% (active) | -61.4% (active) | -77.4% (active) | 5.07% (active)
O=C(CCCCCCNC(=O)C(O)(O)C(F)(F)F)Nc1ccc(Cl)cc1 | 39.1% | 5.13% (active) | 42.5% | 31.7% | 13.9% | 35.3% | -28% (active) | -18.8% (active) | 4.18% (active) | 27%
Cc1cc2nc(C(Cl)Cl)nc(-c3ccc(S(=O)(=O)N(C)C)cc3)n2n1 | 5.58% (active) | 18% | 55.5% | 58.4% | 39.2% | 67.4% | 80.3% | 68.5% | 17.7% | 59.3%
COc1ccc2c(c1)c(-c1nn3cc(-c4ccncc4)nc3s1)cn2C | 60.7% | 79.2% | 29.6% | 86.1% | 83% | 71.2% | 86.3% | 68.7% | 65.9% | 114%
Cc1ccc(NC(=O)/C=C/c2ccc(OCCCOc3ccc4c(C)cc(=O)oc4c3)cc2)cc1 | 85.5% | 71.3% | -6.2% (active) | 38.2% | 71.6% | 74.5% | 76.9% | 93% | 68.8% | 59.9%
C#C[C@]1(O)CC[C@H]2[C@@H]3CC=C4c5sc(N6CCN(C)CC6)nc5CC[C@]4(C)[C@H]3CC[C@@]21C | 8.12% (active) | 5.26% (active) | 75.2% | 63.3% | 21.8% | 22.4% | 38.5% | 51.2% | 25.6% | 31%
O=C(CSc1nc2ccccc2c(=O)n1-c1ccc(Cl)c(Cl)c1)Nc1ccc(S(=O)(=O)Nc2ccc(Cl)nn2)cc1 | 99.5% | 96.6% | 68.8% | 96.3% | 91.6% | 92.3% | 100% | 85% | 97.4% | 96.3%
CC1(C)CC[C@]23CC[C@]4(C)[C@H](CC[C@@H]5[C@@]6(C)CC[C@H](NCO)C(C)(C)[C@@H]6CC[C@]54C)[C@H]2[C@H]1OC3 | -13.5% (active) | 17.9% | 86.5% | 36.9% | 1.32% (active) | 75% | 97.7% | 99.6% | -89.9% (active) | 89.5%
CCCN1C=C/C(=C\C(=O)n2ccc3ccccc32)c2ccccc21 | 80.3% | 74.7% | 90.8% | 94.5% | 90.3% | 73.7% | 82.1% | 68.9% | 78.7% | 90.6%
N#Cc1c(-c2cccs2)cc(-c2cnccn2)nc1SCC(=O)N/N=C/c1ccccc1 | 39.1% | 37.3% | 12.6% | 39.7% | 11.9% | 65.2% | 4.1% (active) | 55.3% | -28.7% (active) | 43.9%
Brc1ccc(-c2cc(-c3ccc4c(c3)OCCO4)n[nH]2)s1 | 19.2% | 11.1% | 7.95% (active) | 42.6% | 27.8% | 50% | 12.1% | 49.5% | 41.7% | 57.8%
COc1ccc([C@@H]2C(=O)N(c3cc(OC)c(OC)c(OC)c3)[C@H]2c2ccc(OC)c(O)c2)cc1 | 10.8% | -12% (active) | 43.1% | 29.7% | 19.3% | 29.8% | -22.9% (active) | 29.2% | 19.4% | 67.8%
CCCCCc1ccc(S(=O)(=O)Nc2cc(-c3csc(N)n3)ccc2OC)cc1 | 81.8% | 114% | 103% | 91.3% | 95.8% | 90.8% | 84.8% | 75.9% | 107% | 111%
CCCCOc1ccc(S(=O)(=O)N2CCN(c3nc(C)cc(N4CCOCC4)n3)CC2)cc1 | 5.32% (active) | -35.5% (active) | 2.51% (active) | 62.6% | 18.8% | 36.4% | 84% | -23.6% (active) | -71.5% (active) | -2.33% (active)
C#C[C@]1(O)CC[C@H]2[C@@H]3CC=C4c5sc(Nc6ccc(C)cn6)nc5CC[C@]4(C)[C@H]3CC[C@@]21C | -45.6% (active) | 1.03% (active) | -12.2% (active) | -21.2% (active) | -1.79% (active) | -27.3% (active) | -93.1% (active) | -24.8% (active) | -61.7% (active) | -72.4% (active)
Cn1ncc2ncc(-c3ccc4ncc(C#N)c(N5CCc6cc(F)c(Cl)cc65)c4c3)cc21 | 23.2% | 41.4% | -1.84% (active) | 51.6% | 48.6% | 26% | 39.5% | 20.8% | 19.3% | 48.4%
CCN(CC)c1ccc(/C=N/NC(=O)c2ccc(S(N)(=O)=O)cc2)cc1 | 20.4% | 30.8% | 71.1% | 36.9% | 33.5% | 43.8% | -0.119% (active) | 15.7% | 0.095% (active) | 22.5%
C1=CC(c2nn3c(-c4ccccc4)nnc3s2)=Cc2ccccc2O1 | 23.5% | 82.1% | 78.3% | 74.9% | 84.9% | 80.5% | 95.6% | 74% | -24.4% (active) | 30.6%
O=C(CSc1nc2ccccc2c(=O)n1-c1ccccc1)N/N=C/c1ccc(Oc2ccc(Br)cc2)cc1 | 63.7% | 38.2% | 57.8% | 39.9% | 21.5% | 71.8% | 59.1% | 68.8% | 21% | 70.9%
Cc1ccc(NC(=O)Nc2nc3ccc([N+](=O)[O-])cc3s2)cc1 | 7.79% (active) | 11.7% | 1.44% (active) | 11.3% | 4.96% (active) | -1.61% (active) | -55% (active) | 9.49% (active) | 11.6% | 14.8%
CN(C)c1cccc2c(S(=O)(=O)Nc3cccc(-c4csc(NC(=O)CCCCCN5CCN(CCO)CC5)n4)c3)cccc12 | 90.6% | 17% | 80.1% | 87.9% | 70.2% | 72.3% | 79.2% | 94.1% | 12.9% | -7.14% (active)
Cc1ccc(/C=N/Nc2nc(Nc3ccccc3)nc(Nc3ccc(S(N)(=O)=O)cc3)n2)cc1 | 53.5% | 54.8% | 67.7% | 77.6% | 62.6% | 66.8% | 76% | 91.3% | 54.9% | 75.7%
